The text below walks through data of PubChem BioAssay (NCATS).

SMILES strings stand for the structures. Several values for one entry are separate records, joined by “and”; a condition that tells them apart may be missing. Equal values may be shown once. Records with an inconclusive call do not appear. Activity calls are given as the source filed them. Unless noted, calls come from the whole dose curve; as a rule, active = well fitted curve in the direction sought with a large enough effect; inconclusive = small, poorly fitted or top-dose-only effect, or another doubt; inactive = no such curve, though single readings can be large; an effect the other way counts as inactive or inconclusive.

Assay [1] can be described thus: qHTS Assay for Lipid Storage Modulators (AID 1519; calls by dose curve; for activity change, negative = inhibition: % is set by controls: 0 for no effect and ±100 for the full control effect). To be noted: Drosophila S3 cells, BODIPY lipid droplet/cell ratio, laser cytometry, cells loaded with oleic acid. The method, boiled down:
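Cells seeded at 5,000 per well were treated with compounds over a concentration series and loaded with oleic acid (400 uM, as added). Lipid droplet fluorescence (488 nm excitation, 500-530 nm channel) was read by laser-scanning cytometry and normalized to 20 uM Triacsin C.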

The target of assay [2] is DNA repair nuclease/redox regulator APEX1 (Homo sapiens) (UniProt P27695). The assay can be described thus: qHTS Validation Assay for Inhibitors of the Human Apurinic/apyrimidinic Endonuclease 1 (APE1) (AID 1705;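 note: TAMRA fluorescence gain over two minutes as APE1 cuts a quenched THF abasic duplex; % is set by controls: 0 for no effect and ±100 for the full control effect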). To be noted: purified APE1 endonuclease activity, fluorescence, titration; series mostly up to 57.1 µM. The method, boiled down: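 Read-out: TAMRA fluorescence (525 nm ex, 598 nm em) from cleavage of a quenched THF abasic-site duplex, 50 nM final; activity taken as intensity change between third and first of three reads 60 s apart.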
In general terms: qHTS replaces the single test concentration by a dilution series.

Assay [3] in a line: Counterscreen for APE1 Inhibitors: Fluorescent Dye Displacement Validation Assay (AID 1707).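 Note: plate controls were ThO with dsDNA and no compound for no effect and ThO without dsDNA for full effect.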 To be noted: fluorescent dye displacement from DNA; series mostly up to 57.1 µM. The method, boiled down: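 Thiazole Orange (250 nM) bound to 50 nM TAMRA-labelled dsDNA with tetrahydrofuran abasic site; displacement by DNA-binding compounds lowers fluorescence. Buffer 50 mM Tris-HCl pH 7.5, 50 mM NaCl, 2 mM MgCl2, 0.01% Tween-20; endpoint read at 480/540 nm.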

The target in assay [4] is Endonuclease 4 (Escherichia coli (strain K12)) (UniProt P0A6C1). The assay can be described thus: Counterscreen for APE1 Inhibitors: qHTS Validation Assay for Inhibitors of Endonuclease IV (AID 1708). Note: % is set by controls: 0 for no effect and ±100 for the full control effect. Conditions: E. coli endonuclease IV, DNA cleavage fluorescence; series mostly up to 57.1 µM. The method, boiled down: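 Enzymatic AP-site incision assay using a double-stranded THF substrate labelled with TAMRA and BHQ-2; released fluorescence signals activity. Enzyme 2 nM, substrate 50 nM, 15 min compound preincubation.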
On the technique in general: Counterscreens check selectivity or assay interference.

Assay [5] is described as follows: qHTS for differential inhibitors of proliferation of Plasmodium falciparum line GB4 (AID 1816).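 For activity change, negative = inhibition: 0% = vehicle DMSO and -100% = reference inhibitor.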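 Note: parasite growth measured after 72 h incubation.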 Note: potency is the fitted concentration of half-maximal effect. To be noted: Potency: Plasmodium falciparum GB4 proliferation inhibition; series mostly up to 28.7 µM.
Assay [6] in a line: qHTS for differential inhibitors of proliferation of Plasmodium falciparum line 3D7 (AID 1876).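 Note: parasite growth measured after three days of culture; 0% = vehicle wells and -100% = reference inhibitor wells.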 To be noted: P. falciparum 3D7 proliferation inhibition; series mostly up to 28.7 µM.
A short description of assay [7]: qHTS for differential inhibitors of proliferation of Plasmodium falciparum line D10 (AID 1877).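 Note: parasites grown with compound for 72 h before DNA staining; plate controls were vehicle wells for no effect and reference inhibitor wells for full effect.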 To be noted: series mostly up to 28.7 µM.
Assay [8] is described as follows: qHTS for differential inhibitors of proliferation of Plasmodium falciparum line W2 (AID 1883).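 For activity change, negative = inhibition: 0% = vehicle wells and -100% = control inhibitor wells.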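 Note: parasites grown with compound for 72 h before lysis and staining.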 Note: potency is the fitted concentration of half-maximal effect. Conditions: Potency: Plasmodium falciparum W2 proliferation inhibition; series mostly up to 28.7 µM.
Assay [9] can be described thus: qHTS for differential inhibitors of proliferation of Plasmodium falciparum line HB3 (AID 1886).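 Note: parasites grown with compound for 72 h before SYBR Green readout; plate controls were vehicle for no effect and reference inhibitor for full effect.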 To be noted: Potency: Plasmodium falciparum HB3 proliferation inhibition; series mostly up to 28.7 µM.
Assay [10] has as its target Ferritin light chain (Equus caballus) (UniProt P02791). The assay can be described thus: qHTS Validation Assay for Identification of Novel General Anesthetics (AID 2323). Note: % is set by controls: 0 for no effect and ±100 for the full control effect. Conditions: horse apoferritin, anesthetic-site fluorescent probe displacement; series mostly up to 76.9 µM. The method, boiled down: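 10 uM horse-spleen apoferritin + 1-AMA (50% saturated, PBS); cpd pin-transferred, 10 min RT. Ex 380/Em 535 nm endpoint. Activity normalized between free 1-AMA and 1-AMA/apoferritin; 4-parameter Hill fit of concentration-response.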

Assay [11] concerns the target ATP-dependent DNA helicase Q1 (Homo sapiens) (UniProt P46063). The assay can be described thus: qHTS Validation Assay for Inhibitors of RecQ-Like Dna Helicase 1 (RECQ1) (AID 2353).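 Note: plate controls were DMSO vehicle for no effect and enzyme-free control for full effect.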 Conditions: recombinant RECQ1 helicase DNA unwinding assay; series mostly up to 25.6 µM. The method, boiled down: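 50 nM RECQ1T1 preincubated 15 min with compound in Tris pH 8.0 buffer with MgCl2, DTT, Tween-20 and 2.5 ug/ml poly(dI-dC); started with 200 nM TAMRA/BHQ-2 forked duplex and 2 mM ATP. Unwinding read as fluorescence (525/598 nm), two reads 2 h apart.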

The target of assay [12] is RecQ-like DNA helicase BLM (Homo sapiens) (UniProt P54132). The assay can be described thus: qHTS Validation Assay for Inhibitors of Bloom's syndrome helicase (BLM) (AID 2364).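 Note: plate controls were DMSO vehicle for no effect and enzyme-free control for full effect.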 To be noted: BLM helicase DNA unwinding, fluorescence, in vitro; series mostly up to 57.1 µM. The method, boiled down: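 Forked 20-bp duplex substrate (200 nM, TAMRA/BHQ-2) plus 2 mM ATP added after 15 min compound preincubation with 50 nM enzyme, pH 8.0, poly(dI-dC) 2.5 ug/ml. Strand separation followed by fluorescence (525/598 nm) over 2 h, normalized to enzyme-free and DMSO controls.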

A short description of assay [13]: Cytometric Cell-Based qHTS for Inhibitors of the mTORC1 Signaling Pathway in MEF (Tsc2-/-, p53-/-) Cells (AID 2660).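 Note: percent of cells above a phospho-rpS6 to PI ratio cutoff in each well; plate controls were DMSO for no effect and rapamycin for full effect.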 To be noted: mTORC1 pathway cytometry; series mostly up to 38.3 µM. The method, boiled down: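 Tsc2-/-, p53-/- MEFs (empty vector) exposed to compound 24 h at 37 C, fixed, stained with Alexa-488 anti-phospho-rpS6 Ser235/236 and propidium iodide. Acumen laser scanning; phospho-S6/PI ratio thresholded against 7.5 nM rapamycin, reported as % positive cells.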

The nature of assay [14]: High Content Imaging Cell-Based qHTS for Inhibitors of the mTORC1 Signaling Pathway in MEF (Tsc2-/-, p53-/-) Cells (AID 2666).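 Note: percent of cells scored positive for phospho-rpS6 Ser235/236 immunostaining by imaging.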 Note: potency is the fitted concentration of half-maximal effect. To be noted: series mostly up to 38.3 µM. The method, boiled down:
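Cells were plated, dosed with compound after 24 hrs, and incubated another 24 hrs at 37 degree Celsius. Fixed cells were immunostained for phospho-rpS6 Ser235/236 and counterstained, and the normalized signal was scored as % active cells against rapamycin and DMSO controls.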

Assay [15] is described as follows: High Content Imaging Cell-Based qHTS for Inhibitors of the mTORC1 Signaling Pathway in MEF Cells (AID 2667).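 For activity change, negative = inhibition: Tsc2-/- p53-/- MEFs stably re-expressing wild-type Tsc2 exposed 24 h; plate controls were DMSO wells for no effect and rapamycin control wells for full effect.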 Note: potency is the fitted concentration of half-maximal effect. To be noted: series mostly up to 38.3 µM. The method, boiled down: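 Immunofluorescence for rpS6 phosphorylation in MEFs of Tsc2-/-, p53-/- background rescued with WT Tsc2. Compound exposure lasted 24 hrs. Inhibition was scored against rapamycin-treated control wells.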

Assay [16] can be described thus: Cytometry Cell-Based qHTS for Inhibitors of the mTORC1 Signaling Pathway in MEF cells (AID 2668).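 For activity change, negative = inhibition: Tsc2-/- p53-/- mouse embryonic fibroblasts stably re-expressing wild-type Tsc2; percent cells positive for phospho-rpS6 Ser235/236 relative to propidium iodide stain; plate controls were DMSO wells for no effect and 7.5 nM rapamycin control wells for full effect.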 Note: potency is the fitted concentration of half-maximal effect. Conditions: mTORC1 pathway readout; series mostly up to 38.3 µM. The method, boiled down:
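Read-out: phospho-rpS6 Ser235/236 immunofluorescence normalized to propidium iodide intensity, scored as % active cells against a rapamycin (7.5 nM) threshold. Cells: Tsc2-/-, p53-/- MEFs stably expressing WT Tsc2, compound-treated 24 hrs at 37 degree Celsius.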

Assay [17] in a line: qHTS for differential inhibitors of proliferation of Plasmodium falciparum line 7G8 (AID 1815).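 For activity change, negative = inhibition: plate controls were vehicle wells for no effect and reference inhibitor wells for full effect.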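 Note: parasite growth measured after three days of incubation.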 Note: potency is the fitted concentration of half-maximal effect. Conditions: Plasmodium falciparum 7G8 proliferation inhibition; series mostly up to 28.7 µM.
A short description of assay [18]: qHTS for differential inhibitors of proliferation of Plasmodium falciparum line Dd2 (AID 1882).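 Note: compound exposure of 72 h on infected erythrocytes; plate controls were DMSO vehicle for no effect and 0.29 µM artemisinin for full effect; nearly all actives have a fitted effect of over 65% in size.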 To be noted: Potency: Plasmodium falciparum Dd2 proliferation inhibition; series mostly up to 28.7 µM. The method, boiled down: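 SYBR Green I DNA fluorescence read-out, ex 485/em 535 nm. Signals were normalized to 0.29 uM artemisinin and DMSO wells, then corrected using vehicle-only plates flanking each stack. Parasite growth ran 72 h in erythrocytes before lysis.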

Assay [19] in a line: qHTS Assay for Identification of Small Molecule Inducers of Hypoxia Response (AID 2120; active = well fitted curve in the direction sought with a large enough effect in the signal ratio, with a control signal flat, not every such curve was filed as active; the % refers to the signal ratio; note: 0% is about no effect). Conditions: hypoxia response reporter cells, beta-lactamase ratio readout; series mostly up to 104 µM. The method, boiled down: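 Induction of beta-lactamase reporter activity was measured in CellSensor HRE-bla ME-180 cells after 17 h compound treatment at 37 degrees C, using CCF4 substrate and the 460nm/530nm emission ratio to derive AC50 values.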

The mark [20] stands for this setting: measured here: cell count channel max response.
The mark [21] stands for this setting: measured here: lipid channel max response.

ATP-dependent DNA helicase Q1 (Homo sapiens), sequence (P46063 whole entry, looked up): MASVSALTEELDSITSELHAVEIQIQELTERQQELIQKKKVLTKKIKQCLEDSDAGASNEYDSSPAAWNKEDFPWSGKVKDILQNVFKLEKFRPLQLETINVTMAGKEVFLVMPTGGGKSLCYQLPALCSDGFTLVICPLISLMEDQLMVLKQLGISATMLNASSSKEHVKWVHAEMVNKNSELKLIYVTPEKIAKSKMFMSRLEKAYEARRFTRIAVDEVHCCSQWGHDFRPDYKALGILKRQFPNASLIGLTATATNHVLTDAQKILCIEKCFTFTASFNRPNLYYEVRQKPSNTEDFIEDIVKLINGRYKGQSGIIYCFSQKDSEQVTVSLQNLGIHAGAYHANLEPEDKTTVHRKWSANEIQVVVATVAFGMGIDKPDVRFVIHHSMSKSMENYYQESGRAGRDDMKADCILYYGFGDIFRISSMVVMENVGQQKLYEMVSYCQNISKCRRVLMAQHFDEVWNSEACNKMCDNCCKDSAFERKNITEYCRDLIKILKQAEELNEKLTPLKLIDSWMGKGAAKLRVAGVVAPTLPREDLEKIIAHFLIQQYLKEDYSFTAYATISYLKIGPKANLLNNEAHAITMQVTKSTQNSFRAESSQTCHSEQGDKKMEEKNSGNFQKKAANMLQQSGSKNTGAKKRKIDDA
DNA repair nuclease/redox regulator APEX1 (Homo sapiens), sequence (P27695 whole entry, looked up): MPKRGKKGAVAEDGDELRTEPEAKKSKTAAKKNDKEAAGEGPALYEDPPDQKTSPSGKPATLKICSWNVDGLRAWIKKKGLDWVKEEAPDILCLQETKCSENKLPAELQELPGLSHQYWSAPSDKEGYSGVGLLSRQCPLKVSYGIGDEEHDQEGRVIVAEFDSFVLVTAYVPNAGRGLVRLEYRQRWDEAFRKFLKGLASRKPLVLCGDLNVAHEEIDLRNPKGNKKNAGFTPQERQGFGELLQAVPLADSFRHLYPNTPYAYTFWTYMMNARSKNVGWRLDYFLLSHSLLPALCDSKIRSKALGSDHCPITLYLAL
Ferritin light chain (Equus caballus), sequence (P02791 2-175 limits assumed): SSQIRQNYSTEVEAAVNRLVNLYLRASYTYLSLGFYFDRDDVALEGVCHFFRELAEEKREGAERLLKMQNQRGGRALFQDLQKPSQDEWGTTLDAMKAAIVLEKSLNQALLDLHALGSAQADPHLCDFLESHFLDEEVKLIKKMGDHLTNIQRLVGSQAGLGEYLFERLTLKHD
RecQ-like DNA helicase BLM (Homo sapiens), sequence (P54132 whole entry, looked up): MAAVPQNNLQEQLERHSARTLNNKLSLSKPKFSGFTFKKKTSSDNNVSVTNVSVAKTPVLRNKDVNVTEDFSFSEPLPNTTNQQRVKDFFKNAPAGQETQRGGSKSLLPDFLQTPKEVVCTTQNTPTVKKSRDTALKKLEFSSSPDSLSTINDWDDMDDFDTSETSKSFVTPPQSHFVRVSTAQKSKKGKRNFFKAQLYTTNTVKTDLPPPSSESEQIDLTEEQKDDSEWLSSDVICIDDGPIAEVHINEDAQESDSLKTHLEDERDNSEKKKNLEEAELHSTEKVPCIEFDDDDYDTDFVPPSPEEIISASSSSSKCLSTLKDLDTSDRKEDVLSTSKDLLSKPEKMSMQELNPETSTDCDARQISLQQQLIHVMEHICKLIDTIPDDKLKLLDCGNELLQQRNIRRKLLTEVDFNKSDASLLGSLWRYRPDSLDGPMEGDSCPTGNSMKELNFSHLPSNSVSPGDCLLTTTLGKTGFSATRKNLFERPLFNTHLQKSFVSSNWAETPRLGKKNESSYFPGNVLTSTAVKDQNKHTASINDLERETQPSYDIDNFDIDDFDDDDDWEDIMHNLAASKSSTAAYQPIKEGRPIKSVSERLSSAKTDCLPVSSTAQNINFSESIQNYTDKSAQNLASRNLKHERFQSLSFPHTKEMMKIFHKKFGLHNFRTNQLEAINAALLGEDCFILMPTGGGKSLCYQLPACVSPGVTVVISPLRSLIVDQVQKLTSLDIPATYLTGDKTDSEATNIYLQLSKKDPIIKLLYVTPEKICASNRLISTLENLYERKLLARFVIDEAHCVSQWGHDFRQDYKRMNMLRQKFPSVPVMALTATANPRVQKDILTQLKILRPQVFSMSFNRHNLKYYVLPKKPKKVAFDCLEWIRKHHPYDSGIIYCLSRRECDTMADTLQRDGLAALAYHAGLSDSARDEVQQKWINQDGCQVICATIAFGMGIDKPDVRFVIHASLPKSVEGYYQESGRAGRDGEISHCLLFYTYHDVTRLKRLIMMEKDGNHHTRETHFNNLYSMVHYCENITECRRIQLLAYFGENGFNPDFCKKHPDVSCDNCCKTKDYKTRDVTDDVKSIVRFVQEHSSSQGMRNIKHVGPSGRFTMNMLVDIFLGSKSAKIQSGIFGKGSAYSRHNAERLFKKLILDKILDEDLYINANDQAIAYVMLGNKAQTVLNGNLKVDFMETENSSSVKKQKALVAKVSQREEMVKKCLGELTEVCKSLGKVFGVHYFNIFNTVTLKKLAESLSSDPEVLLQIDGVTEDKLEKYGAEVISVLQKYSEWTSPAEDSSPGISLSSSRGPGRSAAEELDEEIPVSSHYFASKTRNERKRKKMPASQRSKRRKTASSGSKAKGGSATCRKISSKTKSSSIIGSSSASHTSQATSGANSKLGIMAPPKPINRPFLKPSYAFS

Turning to `c1ccc(C2CC2)c(OCC2=NCCN2)c1`, the activity change, negative = inhibition in assay [1] (at 57.5 µM (top of the series)) was 8.25% (inactive). Also, the max response in assay [1] (setting [20]) worked out at 15.2%; in assay [1] (setting [21]), 26.1%. The molecule was classed as inactive in assay [2], in [4], in assay [10], in assay [11] and in [13]. The Potency entry in [3], in assay [6], in assay [7], in assay [9], in [12] and in [14] was “inactive” each time. Further, the Potency entry in assay [15] and in [16] was “inactive” in each case. Besides, the Potency is 12.6 µM (active) in assay [5] and 8.91 µM (active) in [8].
Turning to `CNCCCN1c2ccccc2CCc2ccccc21`, the results for the activity change, negative = inhibition in assay [1] (at 25.7 µM (top of the series)) and in assay [1] (at 57.5 µM (top of the series)) were -4.5% (inactive) and 0.465% (inactive), respectively. In addition, the max response in assay [1] (setting [20]) was -2.23% and 21.3%; in [1] (setting [21]), -6.66% and 25.9%.
With `c1ccc2c(c1)OCC(C1=NCCN1)O2` (stereo unspecified), in assay [1] (at 57.5 µM (top of the series)), the activity change, negative = inhibition was 0.671% (inactive). The figures for the max response in [1] (setting [20]) and in [1] (setting [21]) were 8.3% and 9.22%, respectively. In addition, the molecule was classed as inactive in assay [2], in assay [4], in assay [10] and in assay [11]. The Potency entry in assay [3] and in assay [7] was “inactive” each time. Also, the Potency was 8.91 µM (active) in assay [17], 12.6 µM (active) in assay [8], 6.56 µM (active) in assay [15] and 4.65 µM (active) in [16].
With `CN1CCN(C2=Nc3cc(Cl)ccc3Nc3ccccc32)CC1`, the activity change, negative = inhibition in [1] (at 25.7 µM (top of the series)) was 0.266% (inactive). Moreover, the max response in assay [1] (setting [20]) was -21%; in assay [1] (setting [21]), -18.6%.
`Cc1cc2c(C(C)C)c(O)c(O)c(C=O)c2c(O)c1-c1c(C)cc2c(C(C)C)c(O)c(O)c(C=O)c2c1O`: in assay [1] (at 57.5 µM (top of the series)), the activity change, negative = inhibition is -15.2% (inactive). Further, the max response in [1] (setting [20]) is -14.5%; in assay [1] (setting [21]), -19.7%. The values for the Potency in assay [14] and in assay [15] were 2.61 µM (active) and 14.7 µM (active), respectively.
Take `NCC(CC(=O)O)c1ccc(Cl)cc1` (stereo unspecified): the outcome in [2], in assay [4], in [10], in assay [11] and in assay [13] was inactive. In addition, the Potency result in assay [3], in assay [17], in [5], in assay [6], in assay [7] and in assay [18] was “inactive” in each case. The Potency result in [8], in assay [9], in assay [14], in assay [15] and in assay [16] was “inactive” throughout.
Turning to `CNCC(O)c1ccc(O)cc1` (stereo unspecified), the molecule was called inactive in assay [2], in [4], in assay [19], in assay [10], in assay [11] and in assay [13]. Also, the Potency result in assay [3], in assay [17], in [5], in assay [6], in [7] and in assay [18] was “inactive” in each case. The Potency entry in assay [8], in assay [9], in assay [14], in assay [15] and in assay [16] was “inactive” each time.
